Experimental data taken from the supplement of paper PMC12669032.
Unmarked numbers belong to inactive results.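 How the source made its calls: active = AUC reduced over 20% with Padj below 0.05 in at least 2 of 3 replicates; inactive = otherwise.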

Experiments:
Experiment in all cases: growth AUC relative to DMSO control (median of replicates) (fraction); higher = more growth (less inhibition), active = hit call of the paper
Conditions in all cases: 20 µM; 24 h
Akkermansia muciniphila = tested on: Akkermansia muciniphila
In short: (§1)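 Starting at OD600 0.05, gut bacterial monocultures in mGAM were grown anaerobically at 37 °C with 20 µM compound (1% DMSO) under pierced gas-permeable seals. OD600 was read every hour for 24 h, and the lowest OD of each curve was set to 0. Area under the growth curve was normalised to the plate median of solvent-only wells, or to row and column medians on the industrial chemical plate, and the median of three biological replicates grown on separate days is given.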

Bacteroides caccae = tested on: Bacteroides caccae
In short: as §1

Bacteroides clarus = tested on: Bacteroides clarus
In short: as §1

Bacteroides dorei = tested on: Bacteroides dorei
In short: as §1

Bacteroides stercoris = tested on: Bacteroides stercoris
In short: as §1

[1] = tested on: Bacteroides thetaiotaomicron
In short: as §1

Bacteroides uniformis = tested on: Bacteroides uniformis
In short: as §1

[2] = tested on: Bifidobacterium longum subsp. longum
In short: as §1

Clostridium difficile = tested on: Clostridium difficile
In short: as §1

Collinsella aerofaciens = tested on: Collinsella aerofaciens
In short: as §1

Structure (SMILES) | growth AUC (Akkermansia muciniphila) | growth AUC (Bacteroides caccae) | growth AUC (Bacteroides clarus) | growth AUC (Bacteroides dorei) | growth AUC (Bacteroides stercoris) | growth AUC [1] | growth AUC (Bacteroides uniformis) | growth AUC [2] | growth AUC (Clostridium difficile) | growth AUC (Collinsella aerofaciens)
COC(=O)C(C)N(C(=O)c1ccco1)c1c(C)cccc1C (stereo not given) | 1.07 | 0.872 | 0.984 | 0.85 | 0.985 | 0.727 (active) | 0.88 | 1.1 | 0.941 | 0.913
CN1COCN(Cc2cnc(Cl)s2)/C1=N/[N+](=O)[O-] | 0.919 | 1 | 0.976 | 0.932 | 1.03 | 0.999 | 0.988 | 0.984 | 1.01 | 1.02
CN(C)C(=O)Nc1ccc(Cl)cc1 | 0.948 | 1.02 | 0.971 | 1.01 | 1.05 | 0.973 | 1.02 | 0.99 | 0.979 | 1.03
COP(=S)(OC)Oc1ccc(S(N)(=O)=O)cc1 | 1.02 | 1.03 | 0.995 | 1 | 0.984 | 0.984 | 1.02 | 0.969 | 0.992 | 0.984
CCCCN(CC)c1c([N+](=O)[O-])cc(C(F)(F)F)cc1[N+](=O)[O-] | 0.993 | 1 | 0.964 | 1.01 | 1 | 1.02 | 0.99 | 1.01 | 1.11 | 1.04
COP(=S)(OC)Oc1ccc(SC)c(C)c1 | 0.903 | 0.943 | 0.952 | 1 | 0.995 | 1.03 | 0.977 | 0.963 | 1.03 | 0.977
Clc1ccc(Cl)c(Cl)c1 | 1.04 | 0.88 | 1.04 | 1.01 | 1.24 | 1.02 | 0.953 | 0.957 | 0.941 | 0.969
CC(C)(C)c1ccc(CCOc2ncnc3ccccc23)cc1 | 1.16 | 0.952 | 0.973 | 0.921 | 0.872 | 0.975 | 0.944 | 0.996 | 0.98 | 0.943
COP(=S)(OC)Oc1ccc(C#N)cc1 | 1.1 | 1 | 1.03 | 1.04 | 1.02 | 0.989 | 1.04 | 1.01 | 1.03 | 1.01
COP(N)(=O)SC (stereo not given) | 1.22 | 1.01 | 1.04 | 1.01 | 1.1 | 1.04 | 1.03 | 0.989 | 1.03 | 1.04
COC(=O)Nc1cccc(OC(=O)Nc2cccc(C)c2)c1 | 0.871 | 0.991 | 0.983 | 1.02 | 0.99 | 1.01 | 0.994 | 1.03 | 1.02 | 0.926
c1ccc2c(c1)-c1cccc3cccc-2c13 | 0.967 | 0.969 | 0.997 | 0.999 | 0.98 | 0.963 | 0.996 | 0.857 | 1.02 | 0.93
Oc1ccc(Cl)c(Cl)c1Cl | 0.923 | 0.922 | 0.975 | 1.02 | 1.15 | 1 | 0.96 | 0.969 | 0.998 | 0.993
CNC(=O)Oc1cccc2c1OC(C)(C)O2 | 0.915 | 1.07 | 1.01 | 0.982 | 1.02 | 1.04 | 0.997 | 1.06 | 1.06 | 1
C#CCN1CC(=O)N(COC(=O)C2C(C=C(C)C)C2(C)C)C1=O (mixture of isomers) | 0.804 | 0.949 | 0.936 | 0.96 | 0.986 | 0.952 | 0.962 | 0.949 | 0.997 | 1.02
